We go through 10 molecules from PubChem BioAssay (NCATS).

Values without a mark were called inactive. The call rests on the fitted dose curve; in most records, active means well fitted activation curve with a large enough effect; inconclusive means small, poorly fitted or top-dose-only effect; inactive means flat fitted curve, though single readings scatter. Inconclusive results are not listed.
Further: % of control where 0% means no effect.

Chain of Peroxisome proliferator-activated receptor alpha (Homo sapiens) (Q07869 whole entry, looked up, the tested form may be a part): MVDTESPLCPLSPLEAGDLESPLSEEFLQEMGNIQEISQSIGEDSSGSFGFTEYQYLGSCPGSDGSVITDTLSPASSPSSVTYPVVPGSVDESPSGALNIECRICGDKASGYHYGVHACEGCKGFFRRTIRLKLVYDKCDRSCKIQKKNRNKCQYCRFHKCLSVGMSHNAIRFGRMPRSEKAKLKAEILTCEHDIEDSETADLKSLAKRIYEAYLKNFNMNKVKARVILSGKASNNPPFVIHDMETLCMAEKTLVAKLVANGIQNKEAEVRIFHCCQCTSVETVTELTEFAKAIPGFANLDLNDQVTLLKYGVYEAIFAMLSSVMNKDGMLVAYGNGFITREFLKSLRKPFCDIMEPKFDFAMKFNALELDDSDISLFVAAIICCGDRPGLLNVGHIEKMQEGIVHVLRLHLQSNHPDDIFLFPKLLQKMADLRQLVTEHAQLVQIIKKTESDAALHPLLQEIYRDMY

System in one assay: not listed separately
The experiment in a line: qHTS assay for environmental chemicals that activate the Aryl hydrocarbon Receptor (AhR) signaling pathway (AID 651777). Further: nearly all actives have a fitted effect of over 15% in size. As to conditions: 1A2-DRE human hepatoma cells, luciferase, 24 h; activation: stronger effect = higher value. In a few lines: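 Luminescence read-out: One-Glo added for 30 min at RT after 24 hr compound treatment (37 C, 5% CO2) of human hepatoma cells expressing a DRE/CYP1A2 promoter–luciferase reporter; increased signal indicates AhR activation.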
In general terms: In qHTS, concentration-response curves come from the screen itself.
With `C#CCN1CC(=O)N(COC(=O)C2C(C=C(C)C)C2(C)C)C1=O` (centres undefined), the activation is 3.63%.

As for `CCCSP(=O)(OCC)SCCC`, the activation was -2.38%.

In the case of `O=C(O)c1cc[c]([Hg][Cl])cc1`, the activation was -2.48%.

`O=C1C[C@@H]2OCC=C3CN4CC[C@]56c7ccccc7N1[C@H]5[C@H]2[C@H]3C[C@H]46`: the activation is 0.363%.

Take `CC[C@H](C)[C@H]1O[C@]2(C=C[C@@H]1C)C[C@@H]1C[C@@H](C/C=C(\C)[C@@H](O[C@H]3C[C@H](OC)[C@@H](O[C@H]4C[C@H](OC)[C@@H](O)[C@H](C)O4)[C@H](C)O3)[C@@H](C)/C=C/C=C3\CO[C@@H]4[C@H](O)C(C)=C[C@@H](C(=O)O1)[C@]34O)O2`: the activation is -12.2%.

With `ClC1C(Cl)C(Cl)C(Cl)C(Cl)C1Cl` (centres undefined), the activation is 1.78% [middle of 4 runs].

Turning to `N#CN`, the activation was 1.29%.

On to `O=[N+]([O-])C(Br)(CO)CO`, for which the activation is 5.58%.

On to `O=[N+]([O-])c1ccc(F)c([N+](=O)[O-])c1`, for which the activation was 0.408%.

A further assay addresses Peroxisome proliferator-activated receptor alpha (Homo sapiens) (UniProt Q07869). The experiment in a line: qHTS assay for small molecule agonists of the peroxisome proliferator-activated receptor alpha (PPARalpha) signaling pathway (AID 651778). The settings on record: PathHunter PPARalpha complementation, chemiluminescence, 6 h; stronger effect = higher value. In short, it runs like this: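 Enzyme-fragment complementation assay in which ligand-bound PPARalpha translocates and forms an active enzyme that generates chemiluminescence. Cells were plated overnight, exposed to compound for 6 hr at 37 C, and then given detection reagent for 60 min at room temperature.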
As for `C#CCN1CC(=O)N(COC(=O)C2C(C=C(C)C)C2(C)C)C1=O` (centres undefined), the max response is 0.547%.

For `O=C(NCNC(=O)NC1C(=O)NC(=O)N1CO)NC1C(=O)NC(=O)N1CO` (centres undefined), the max response is -1.19%.

For the molecule `CCCSP(=O)(OCC)SCCC`, the max response is 0.388%.

Consider `O=C(O)c1cc[c]([Hg][Cl])cc1`, for which the max response was -9.79%.

As to `O=C1C[C@@H]2OCC=C3CN4CC[C@]56c7ccccc7N1[C@H]5[C@H]2[C@H]3C[C@H]46`, the max response was -1.11%.

Turning to `CC[C@H](C)[C@H]1O[C@]2(C=C[C@@H]1C)C[C@@H]1C[C@@H](C/C=C(\C)[C@@H](O[C@H]3C[C@H](OC)[C@@H](O[C@H]4C[C@H](OC)[C@@H](O)[C@H](C)O4)[C@H](C)O3)[C@@H](C)/C=C/C=C3\CO[C@@H]4[C@H](O)C(C)=C[C@@H](C(=O)O1)[C@]34O)O2`, the max response is 7.18%.

Turning to `ClC1C(Cl)C(Cl)C(Cl)C(Cl)C1Cl` (centres undefined), the max response is 1.56% [middle of 4 runs].

Consider `N#CN`, for which the max response is 0.0862%.

As to `O=[N+]([O-])C(Br)(CO)CO`, the max response was 0.217%.

As to `O=[N+]([O-])c1ccc(F)c([N+](=O)[O-])c1`, the max response is -10.2%.
